TRHR ag – agonists of human TRH receptor; activation, % at 2 µM; P34981; actives 0.18% (n = 360,000); TRHR cells, calcium flux fluo-8, FDSS agonist mode; also: 0% is about no effect
Target sequence (P34981 whole entry, looked up): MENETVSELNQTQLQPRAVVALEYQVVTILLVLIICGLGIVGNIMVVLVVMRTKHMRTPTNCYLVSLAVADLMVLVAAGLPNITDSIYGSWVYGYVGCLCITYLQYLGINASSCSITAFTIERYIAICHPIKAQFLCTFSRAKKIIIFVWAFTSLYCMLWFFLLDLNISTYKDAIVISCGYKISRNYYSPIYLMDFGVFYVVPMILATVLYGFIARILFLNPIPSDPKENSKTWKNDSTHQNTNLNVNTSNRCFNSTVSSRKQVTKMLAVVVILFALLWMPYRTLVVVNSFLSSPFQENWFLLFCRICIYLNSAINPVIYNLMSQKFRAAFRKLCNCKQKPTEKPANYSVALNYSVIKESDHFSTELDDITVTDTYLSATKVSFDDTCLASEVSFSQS
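Steps: seed TRHR cells overnight; add fluo-8 no-wash Ca dye, RT 30 min–1.5 h; record 10 s baseline; pin-transfer compounds; monitor fluorescence 1 cycle/s for the agonist window. Calcium increases flag candidate agonists.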
USP1 inh – USP1/UAF1 (human) deubiquitinase inhibition | recombinant USP1/UAF1, Ub-Rhodamine cleavage fluorescence | Potency, µM (highest dose often 57.1 µM), inactives show at the top dose activity change, negative = inhibition, hits mostly inhibitors | actives 0.23% (n = 390,000) | O94782; active = well fitted inhibition curve with a large enough effect; inconclusive = small, poorly fitted or top-dose-only effect; inactive = no such curve, though single readings can be large or run the other way; also: potency is read from the fitted curve at half-maximal effect; % is scaled to controls: 0 for no effect and ±100 for the full control effect; nearly all actives have a fitted effect of over 60% in size
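In this screen, compounds sit with the deubiquitinase complex (1nM) for 15 min at room temperature before Ub-Rho is added at 150nM final. Fluorescence rise is then followed for 6 reads every 60 seconds.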
D1 PAM – enhances dopamine response at the human D1 receptor; P21728; HEK293 TREx D1 cells, calcium flux, dopamine EC20 potentiation; potentiation, % at 10 µM; actives 0.036% (n = 360,000); in the data active = potentiation above about 30%; also: 0% is about no effect
TRHR enhancer – allosterically enhances the human TRH receptor | AID 493056 | P34981 | enhancement, % at 2 µM | actives 0.66% (n = 360,000) | TRHR cells, fluo-8 calcium fluorescence, EC20 TRH enhancement; in the data active = enhancement above about 30%; also: 0% is about no effect
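Enhancer read-out: after compound pinning and an initial kinetic agonist-mode read, an EC20 of TRH (10 nM final) was injected and fluo-8 calcium signal (Ex 480/Em 530) followed at 1 s/cycle for 100 cycles in TRHR-expressing cells.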
D1 agonist – human D1 receptor agonism; P21728; HEK293 T-REx D1 cells, calcium flux, agonist mode; activation, % at 2 µM; actives 1% (n = 360,000); AID 504660; also: 0% is about no effect
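Agonism was scored from calcium flux recorded over 180 s (1 read/s) after pintool compound addition, following a 10-cycle baseline. Cells were inducible force-coupled HEK293 TREx D1, plated overnight at 30 C and loaded with no-wash calcium dye.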
D1 antag – human D1 dopamine receptor antagonism; HEK293 TREx D1 cells, calcium flux, dopamine EC80; hits give low values; activity change, negative = inhibition, % at 10 µM; actives 3.2% (n = 360,000); AID 504652; in the data active = activity change below about -30%; also: % is scaled to controls: 0 for no effect and ±100 for the full control effect
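Antagonism measured as reduced calcium response to an EC80 dopamine addition following 180 s compound pre-read; cells were inducible HEK293 Trex D1 plated overnight at 30 C, read kinetically at 1 cycle/sec.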
An asterisk follows results filed as active; ? = inconclusive; nt = no result given. Hits are enriched below; roughly 4.4% of the tested compounds scored in any of these assays. Rule as the data show it, unless noted: active = activation above about 30%; inactive = the rest.

SMILES	TRHR ag	USP1 inh	D1 PAM	TRHR enhancer	D1 agonist	D1 antag
COc1ccc2c(c1)c(=O)c(C(=O)c1ccc(F)cc1)cn2CC(=O)Nc1ccc2c(c1)OCCO2	1.1	-31.5%	0.1	4.6	5.5	15.3
COc1ccc(CC(=O)NCc2ccccc2)cc1	-0.3	6.0%	-3.5	-2.6	1.5	-8.8
O=C(Cn1c(=O)n(Cc2ccccc2)c(=O)c2sc3ccccc3c21)Nc1ccccc1	1.0	8.5%	0.7	-9.8	2.4	4.3
CN(C)c1ccc(N=C/C=C2/N(C)c3ccccc3C2(C)C)cc1	3.3	-15.3%	-12.2	-5.9	22.4	-30.3*
Cc1ccc(NC2=C(Cl)C(=O)OC2OC(=O)c2ccccc2)c(C)c1 (configuration not stated)	-0.4	-19.5%	-2.1	-2.2	9.2	-50.6*
CCCCC(O)C(=O)Nc1cc(C(F)(F)F)ccc1Cl (configuration not stated)	-2.7	nt	-0.1	1.0	2.3	-17.6
Cc1cccc(N2CCN(c3nc4ccccc4c(=O)n3-c3ccc(Cl)cc3)CC2)c1C	0.5	-6.5%	0.3	-2.0	0.0	10.5
CC(=O)c1cccc(NC(=O)Nc2nc(C)cc(C)n2)c1	-0.5	-5.4%	-5.2	32.9*	1.0	5.7
CCOC(=O)c1sc(Nc2nc3ccc(OC)cc3s2)cc1C	0.2	-25.5%	-4.3	3.4	4.3	-35.7*
CCCCn1c(N)c(N(CC(C)C)C(=O)c2oc3ccc(OCC)cc3c2C)c(=O)[nH]c1=O	0.0	-9.1%	-3.5	4.6	1.7	0.6
CCOc1ccc(OCCNCc2ccc(OC(C)C(=O)N(C)C)c(OCC)c2)cc1 (configuration not stated)	-0.2	-14.6%	-1.6	12.2	56.5*	10.4
CN1CCN(c2ccc(NC(=O)CSc3nnnn3-c3ccccc3Cl)cc2)CC1	-0.7	5.1%	-9.7	5.7	11.8	-82.6*
COCCNC(=O)CN(C(=O)CCC(=O)Nc1ccccn1)c1ccc(F)cc1	0.0	-5.3%	-5.2	33.4*	3.1	-0.4
CCOC(=O)CNC(=O)CSc1cn(CC(=O)N2CCCCCC2)c2ccccc12	-0.9	-7.7%	-2.5	2.9	2.2	-3.5
Cc1ccc(-c2nc(S(=O)(=O)c3ccc(C)cc3)c(SCC(=O)c3ccccc3)o2)cc1	1.0	-6.2%	-0.6	-9.7	8.1	1.7
CCc1ccc(NC(=O)Cn2c(=O)n(CCCCC(=O)NCc3ccc4c(c3)OCO4)c(=O)c3ccccc32)cc1	1.8	-28.7%	-0.9	-0.6	4.6	10.4
Cc1cccc(NC(=O)CSc2nc(-c3cccs3)cc(C(F)(F)F)c2C#N)c1	3.8	7.0%	0.9	-12.2	11.7	3.8
CC(C)CC(=O)Nc1nnc(S(=O)(=O)N(CC(C)C)c2ccccc2)s1	-0.6	-22.0%	2.5	12.4	-0.1	1.5
CC(=O)c1ccc(N2CCN(C(=O)COc3ccc(F)cc3)CC2)c(F)c1	-0.3	-14.2%	-1.6	-2.8	9.7	-17.5
Cc1cc2nnc(SCc3ccc(F)cc3)n2c2ccccc12	-1.1	-17.1%	1.6	28.4	2.1	-5.2
NC(N)=Nc1cc2ccccc2c2ccccc12	-0.5	nt	-7.9	6.8	-0.1	-69.9*
Cc1cc(F)ccc1NCc1ccccc1-c1nnc(-c2ccccc2Cl)o1	0.3	-16.2%	-1.8	-4.5	-0.2	4.0
CSCCC(NS(=O)(=O)c1ccc2c(c1)oc(=O)n2C)C(=O)N1CCN(c2cccc(Cl)c2)CC1 (configuration not stated)	0.5	-21.8%	-6.3	37.9*	10.0	0.2
Cc1ccc(S(=O)(=O)Nc2ccc3c(c2)OCCO3)cc1C	-0.9	-11.1%	-10.2	3.8	2.4	-5.7
O=C(O)/C=C/C(=O)N1CCN(c2cccc(Cl)c2)CC1	-0.4	6.2%	-19.9	6.9	5.7	-40.8*
SMILES	TRHR ag	USP1 inh	D1 PAM	TRHR enhancer	D1 agonist	D1 antag
Cc1nc(NC(=O)c2ccco2)sc1C(=O)O	0.6	-12.6%	-3.5	27.6	1.9	-34.7*
N#C/C(=C/c1ccc(Sc2nc3ccccc3[nH]2)o1)c1ccccc1F	-0.8	-22.3%	0.8	-8.5	39.0*	-25.6
CCOc1ccc(-c2c(C)nn3c(C)c(C(=O)NCc4ccc(Cl)cc4)cnc23)cc1OCC	-0.5	-12.3%	-2.0	1.4	-1.2	4.6
COc1ccc(NC(=O)c2ccco2)cc1S(=O)(=O)N1CCCCC1	0.1	-4.5%	6.6	5.4	3.4	2.9
Cc1cc(C)cc(NC(=O)OCCN2CCN(Cc3ccccc3)CCC2=O)c1	-0.4	3.0%	-6.5	-4.1	-3.7	-32.3*
Cc1ccc(-n2c(=O)c3c(cnn3C)n(CC(=O)Nc3ccc(C)cc3C)c2=O)cc1	-0.6	-15.2%	0.5	3.6	-1.8	0.8
Cc1c(N=C2SC(CC(=O)Nc3ccccc3)C(=O)N2CCN2CCOCC2)c(=O)n(-c2ccccc2)n1C (configuration not stated)	0.2	-6.6%	-0.7	-4.8	1.9	-51.5*
CS(=O)(=O)c1ncc(Cl)c(C(=O)N2CCN(c3cccc(Cl)c3)CC2)n1	-1.6	2.5%	1.4	14.4	14.4	-50.0*
O=C(NCc1cccs1)C1CCC(CNS(=O)(=O)c2ccccc2)CC1 (configuration not stated)	-0.4	-2.7%	-8.1	0.1	2.5	-33.4*
Cc1nn(C)c2c1c(C(F)(F)F)cc(=O)n2CC(=O)N1CCC(C)CC1	-0.5	-27.2%	2.0	8.6	-0.3	-19.0
COC(=O)c1ccc(OCC2c3cc(OC)c(OC)cc3CCN2C(=O)c2ccc(F)cc2)cc1 (configuration not stated)	0.6	?	-3.4	-2.7	7.5	-38.7*
COc1ccc(NS(=O)(=O)c2ccc3c(c2)OCCO3)cc1OC	1.1	-21.9%	-0.1	-1.3	14.7	-22.3
CCN(CC)CC(O)COc1ccccc1C(=O)CCc1ccccc1 (configuration not stated)	3.2	8.7%	-4.8	-5.8	15.2	-29.2
O=C(COc1ccccc1F)Nc1ccc2oc(-c3cccc(Cl)c3)nc2c1	-0.9	-21.5%	-1.4	2.5	-0.4	20.0
CCOC(=O)CNC(=O)Nc1cc(C(=O)NCc2ccccc2OC)ccc1N1CCCC1	-0.5	-28.4%	-0.3	-6.9	-0.2	0.9
CCCCCn1c(=N)n(CC(O)COc2ccccc2OC)c2ccccc21 (configuration not stated)	0.9	-13.9%	-3.2	2.9	26.0	-1.0
COc1cccc(CNC(=O)CN2C(=O)CSc3ccc(S(=O)(=O)N(C)C)cc32)c1	-0.7	-20.8%	-2.8	-2.3	1.4	-2.2
Cc1ccc(NC(=O)Cc2cccs2)cc1Cl	-0.8	-33.6%	0.6	-6.7	-0.8	-12.4
COc1ccc(NC(=O)CSc2nc(-c3ccc(OC)cc3)cc(=O)[nH]2)cc1	-1.2	?	-4.2	1.2	57.0*	7.1
O=C(CN(C(=O)CCC(=O)Nc1ccccn1)c1ccc(F)cc1)NCc1ccco1	-1.5	-20.9%	nt	-9.9	14.3	3.0
COc1ccc(NCc2cc3cc4c(cc3n(CC(=O)Nc3ccc(C)cc3)c2=O)OCO4)cc1	22.0	?	-0.1	-1.5	57.4*	1.9
